Measured values published in PubChem BioAssay (NCATS).
Inconclusive results are not listed. The source made the active and inactive calls. The call rests on the fitted dose curve; in most records, active means well fitted inhibition curve with a large enough effect; inconclusive means small, poorly fitted or top-dose-only effect; inactive means no such curve, though single readings can be large or run the other way.

Assay: qHTS to identify inhibitors of the type 1 interferon - major histocompatibility complex class I in skeletal muscle: primary screen against the NCATS Mechanism Interrogation Plate v5.0 (MIPE) Libary (AID 1347411); further: nearly all actives have a fitted effect of over 65% in size;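 on activity change, negative = inhibition: plate controls were vehicle for no effect and reference inhibitor for full effect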
Details: iHSKM cells + IFN-b, HiBiT-tagged MHC-I luminescence, 24 h; series mostly up to 45.8 µM; activity change, negative = inhibition: at the top concentration
Source text: Assay Submitter (PI): Travis B. Kinder Ph.D. & James Inglese Ph.D.
Assay Development and Screening Technology Laboratory (ADST)
National Center for Advancing Translational Sciences (NCATS), Rockville, MD
National Institute of Health (NIH), Bethesda, Maryland
Idiopathic inflammatory myopathies, collectively referred to as myositis, are a group of rare autoimmune diseases characterized by skeletal muscle inflammation, weakness, and usually accompanied by systemic pathologies of the skin, lungs, or vasculature. Current immunosuppressive therapies and glucocorticoids are often not curative and are accompanied by harsh side effects, especially in children with juvenile myositis. We initiated a drug repurposing and development program to identify more targeted, less toxic therapeutics to treat myositis. Although its cause is not known, muscle from a subset of patients have an abundance of the inflammatory type 1 interferon (IFN) and a down-stream product major histocompatibility complex class I (MHC class I), which are both thought to contribute to damage and weakness. We conducted quantitative high throughput screening on 6,576 compounds (4,679 unique) through a series of cell-based assays to identify those that inhibit the IFN-stimulated expression of MHC class I in muscle precursor cells (myoblasts). The compound identification and evaluation strategy utilized a primary screen with reporter-tagged MHC class I in genome-engineered myoblasts, ATP content counter screen for viability, HLA-ABC immunofluorescence secondary screen, and HLA-B RT-qPCR tertiary screen.
The primary screen utilized CRISPR/Cas9 genome-engineering of immortalized human myoblasts, C25cl48, where a pro-luminescent reporter HiBit was fused to the C-terminus of endogenous MHC class I allele HLA-B*08:01 (HLA-B HiBit myoblasts). HiBit is an 11 amino acid fragment of NanoLuc luminescent reporter (Promega Corporation), and when complexed to the larger LgBit fragment, the reconstituted enzyme produces light in the presence of furimazine substrate (Schwinn et al., 2018). Briefly, HLA-B HiBit myoblasts were plated into 1536-well plates, treated with 4.0 ng/ml human IFN-beta and 2,480 compounds from the NCATS Mechanism Interrogation Plate v5.0 (MIPE5.0) in an 11-point, 1:3 titration with a high final concentration of 46 uM. After 24 hrs of treatment, cells were assayed by Nano-Glo HiBiT Lytic Detection System (Promega) and luminescence measured by a ViewLux 1430 Ultra HTS (Perkin Elmer).
Schwinn MK, Machleidt T, Zimmerman K, Eggers CT, Dixon AS, Hurst R, Hall MP, Encell LP, Binkowski BF, Wood K V. 2018. CRISPR-Mediated Tagging of Endogenous Proteins with a Luminescent Peptide. ACS Chem Biol 13:467-474. doi:10.1021/acschembio.7b00549
PROTOCOL TABLE (as described by Inglese et al., 2007)
SEQUENCE No. (e.g., 1, 2, 3, etc.); […] (e.g., Cells, Incubation, Reagent, etc.); VALUE; DESCRIPTION
1a; Cells; 5 uL; Use a Multidrop Combi (Thermo Scientific) to seed 300 cells/well into 24 Greiner 1536 well white/solid bottom, high base, TC plates in 5 ul/well of iHSKM growth medium (GM) without dexamethasone into columns 1+2. Add metal lids with gas-exchange holes
1b; Cells; 5 uL; Use a Multidrop Combi (Thermo Scientific) to seed 300 cells/well into 24 Greiner 1536 well white/solid bottom, high base, TC plates in 5 ul/well of iHSKM GM without dexamethasone + 4 ng/ml IFN-b into columns 3 - 48. Add metal lids with gas-exchange holes
2; Incubate; 1 hr; Incubate at 37 C, 5% CO2, 95% RH
3; Compounds; 23 nl; Use Pin Tool (Wako) to transfer DMSO control, ruxolitinib IFN-b inhibitor control [High Concentration = 80 uM final, 16-pt, 1:2 in duplicate], and library compounds in DMSO
4; Incubate; 24 hrs; Incubate at 37 C, 5% CO2, 95% RH
5; Dispense; 2.5 ul; Use BioRAPTR FRD (Beckman Coulter) to add HiBit lytic reagent
6; Incubate; 10 min; Incubate in the dark at ambient temperature for lysis
7; Detector; 5 sec; Measure luminescence with ViewLux 1430 Ultra HTS (Perkin Elmer). […]
Potency means the concentration at half of the fitted maximal effect.

Compound | activity change, negative = inhibition | Potency | outcome
O=C(O)CCCCN(CCc1ccccc1OCc1ccc(CCc2ccccc2)cc1)Cc1ccc(C(=O)O)cc1 | 21.8% (inactive) | – | –
C=CCN1C[C@H](C(=O)N(CCCN(C)C)C(=O)NCC)CC2c3cccc4[nH]cc(c34)C[C@H]21 (stereo not given in full) | 20% (inactive) | – | –
CCS(=O)(=O)N1CCC(C(C)n2c(C)c(C(=O)NCc3c(OC)cc(C)[nH]c3=O)c3ccccc32)CC1 (stereo not given) | -2.46% (inactive) | – | –
O=c1[nH]nc2c3c(cccc13)NC(CN1Cc3ccccc3C1)=N2 | -22.8% (inactive) | – | –
CN(C(=O)CNC(=O)/C=C/c1cccc(Cl)c1)C1CCS(=O)(=O)CC1 | -5.66% (inactive) | – | –
C=C1/C(=C/C=C2\CCCC3(C)[C@@H]([C@H](C)/C=C/C=C/C(O)(CC)CC)CC[C@@H]23)C[C@@H](O)C[C@@H]1O (stereo not given in full) | -29.4% (inactive) | – | –
COc1ccc(C(=O)N2CCN(c3ccc4c(c3)CCC(=O)N4)CC2)cc1OC | -13.5% (inactive) | – | –
O=C([O-])C[O-].[Pt+2] | -13.5% (inactive) | – | –
Ac-PHSCN-NH2 | -1.33% (inactive) | – | –
CNS(=O)(=O)Nc1nccc(Cc2c(C)c3ccc(Oc4ncccn4)cc3oc2=O)c1F | -15.1% (inactive) | – | –
CN1C(=O)N[C@H](Cc2c[nH]c3c(Cl)cccc23)C1=O | -12.7% (inactive) | – | –
CC(C)(O)[C@H]1CC[C@@](C)([C@H]2[C@@H](O)C[C@@]3(C)[C@@H]4C[C@H](O[C@@H]5O[C@H](CO)[C@@H](O)[C@H](O)[C@H]5O)[C@H]5C(C)(C)[C@@H](O[C@@H]6OC[C@@H](O)[C@H](O)[C@H]6O)CC[C@@]56C[C@@]46CC[C@]23C)O1 | -9.31% (inactive) | – | –
CCOc1cc(/C=C2/C(=O)N(c3ccccc3)N=C2C)cc(Cl)c1OCC(=O)OC | -7.33% (inactive) | – | –
CC(C)c1c(-c2ccccc2)nc2c(C#N)c[nH]n2c1=O | – | 5.23 µM (active) | –
CC(C)Oc1ccc(-c2nn([C@@H](C)c3oc4ccc(F)cc4c(=O)c3-c3cccc(F)c3)c3ncnc(N)c23)cc1F | -12.3% (inactive) | – | –
C=CCNC1=C2CC(C)CC(OC)C(O)C(C)/C=C(\C)C(OC(N)=O)C(OC)/C=C/C=C(\C)C(=O)NC(=CC1=O)C2=O (stereo not given) | – | 0.0587 µM (active) | –
COc1ccc(S(=O)(=O)NCc2ccc(C(=O)NCCc3ccc(Cl)cn3)cc2)cc1 | 12.9% (inactive) | – | –
O=C(/C=C/C#Cc1cccc(NS(=O)(=O)c2ccccc2)c1)NO | – | 2.55 µM (active) | –
CC(=O)N[C@H]1[C@H](O[C@@H]2c3ccc(c(Cl)c3)Oc3cc4cc(c3O[C@@H]3O[C@H](CO)[C@@H](O)[C@H](O)[C@H]3NC(=O)CCCCCCCC(C)C)Oc3ccc(cc3Cl)C[C@H]3NC(=O)[C@H](N)c5ccc(O)c(c5)Oc5cc(O)cc(c5)[C@H](NC3=O)C(=O)N[C@H]4C(=O)N[C@H]3C(=O)N[C@@H]2C(=O)N[C@@H](C(=O)O)c2cc(O)cc(O[C@H]4O[C@H](CO)[C@@H](O)[C@H](O)[C@@H]4O)c2-c2cc3ccc2O)O[C@H](CO)[C@@H](O)[C@@H]1O | 5.09% (inactive) | – | –
C[C@@]1(c2ncncc2F)NC(=O)c2cc(-c3cn[nH]c3)ccc21 | – | 20.8 µM (active) | –

Compound | activity change, negative = inhibition | Potency | outcome
CNC(=O)[C@@H](NC(=O)[C@H](CC(C)C)[C@H](O)C(=O)NO)C(C)(C)C | 37.3% (inactive) | – | –
O=C(/C=C/c1ccc2ccc(C(F)(F)F)cc2n1)c1ccncc1 | – | 5.23 µM (active) | –
Cc1ccc(-c2ccc(C)cn2)nc1 | -8.09% (inactive) | – | –
COC(=O)/C=C/C(=O)OC | 0.527% (inactive) | – | –
O=c1c(-c2ccc(O)cc2)coc2c([C@@H]3O[C@H](CO)[C@@H](O)[C@H](O)[C@H]3O)c(O)ccc12 | 1.5% (inactive) | – | –
O=C(/C=C/c1ccc(CN(CCO)CCc2c[nH]c3ccccc23)cc1)NO | – | 0.186 µM (active) | –
COC1=C(OC)C(=O)C(C/C=C(\C)CC/C=C(\C)CC/C=C(\C)CC/C=C(/C)CC/C=C(\C)CC/C=C(\C)CC/C=C(\C)CC/C=C(\C)CC/C=C(\C)CCC=C(C)C)=C(C)C1=O | 1.4% (inactive) | – | –
N=C1S/C(=C\c2ccc(-c3ccc4c(c3)C(=O)NC4=O)o2)C(=O)N1c1ccc(Br)cc1 | 6.58% [at 15.5 µM] (inactive) | – | –
Nc1nc(-c2nn(Cc3ccccc3F)c3ncccc23)ncc1C1CC1 | -14.5% (inactive) | – | –
CN1CCN(c2ccc3nc(-c4cc(C(C)(C)C)c(OCCCC(=O)NCCCN=[N+]=[N-])c(C(C)(C)C)c4)[nH]c3c2)CC1 | – | 13.1 µM (active) | –
C[C@H]1[C@H](C)CC[C@]2(C(=O)O)CC[C@]3(C)C(=CC[C@@H]4[C@@]5(C)CC[C@H](O)C(C)(C)[C@@H]5CC[C@]43C)[C@H]12 | 4.73% (inactive) | – | –
CN(C)C(N)=NC(=N)N | – | – | inactive
COc1cc2c(NC3CCN(C4CCCCC4)CC3)nc(N3CCCN(C(C)C)CC3)nc2cc1OCCCN1CCCCC1 | – | 11.7 µM (active) | –
CC1(C)S[C@H]2[C@H](NC(=O)[C@@H](N)c3ccc(O)cc3)C(=O)N2[C@H]1C(=O)O | -1.39% (inactive) | – | –
CCN(C(=O)c1ccccc1OC)c1cc2c(cc1N1CCNC[C@H]1C)n(C)c(=O)n2C | 1.42% (inactive) | – | –
CC(=O)c1ccc2c(c1)c1cc(C(C)=O)ccc1n2CCNC(C)C | – | 1.47 µM (active) | –
CN(Cc1ccc(/C=C/C(=O)NO)cc1)CC12CC3CC(CC(C3)C1)C2 | – | 0.33 µM (active) | –
Cn1cc(/C=C2\C(=O)Nc3cccnc32)c2ccccc21 | – | 29.4 µM (active) | –
Cc1onc(-c2ccc(F)cc2)c1COc1ccc(C(=O)N2CCS(=O)(=O)CC2)cn1 | -3.07% (inactive) | – | –
CC(C)(C)c1[nH]cnc1/C=c1\[nH]c(=O)/c(=C/c2ccccc2)[nH]c1=O | -69.2% (inactive) | – | –
